A short description of test [1]: ATG_GLI_CIS: Attagene CIS-FACTORIAL HepG2 Assay for human Zinc Finger Protein GLI1 (AID 2282945). Conditions: HepG2, Attagene cis-factorial reporter mRNA, GLI element; actives raise or lower the signal. In a few lines:
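Bidirectional curve fits relative to DMSO, using reporter mRNA levels from RT-PCR plus capillary electrophoresis. Cells were HepG2 transiently carrying cis-regulated reporter constructs, harvested 24 h after dosing.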

Test [2] addresses Bile acid receptor (Homo sapiens) (UniProt Q96RI1). Kind of test: ATG_IR1_CIS: Attagene CIS-FACTORIAL HepG2 Assay for human Nuclear Receptor Subfamily 1 Group H Member 4 (NR1H4), IR1 submotif (AID 2282946). The settings on record: IR1 reporter transcription, actives raise or lower the signal. In a few lines: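 HepG2 cells transiently transfected with multiplexed cis-element reporter units read endogenous transcription factor activity. After 24 h compound exposure, reporter mRNA was quantified by RT-PCR, fluorescent labelling, HpaI digestion and capillary electrophoresis; bidirectional fitting versus DMSO baseline.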

Test [3] is described as follows: ATG_GRE_CIS: Attagene CIS-FACTORIAL HepG2 Assay for human Glucocorticoid Response Elements (GRE) (AID 2282947). The settings on record: HepG2 GRE cis-reporter, Attagene multiplex mRNA; actives raise or lower the signal. In a few lines:
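Multiplexed cis-reporter mRNA induction, HepG2, 24 h post-dose. RT-PCR, FAM-labelled, HpaI-digested amplicons by CE. Bidirectional fit vs DMSO.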

A short description of test [4]: ATG_ISRE_CIS: Attagene CIS-FACTORIAL HepG2 Assay for human Interferon Regulatory Factor 1 (IRF1) binding to an Interferon-Stimulated Response Element (ISRE) (AID 2282948). Conditions: HepG2 ISRE cis-reporter (Attagene), mRNA transcription readout; actives raise or lower the signal. In a few lines: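 Multiplexed mRNA reporter readout in human liver HepG2 cells: cis-element-driven reporters transfected, compound added for 24 h, transcripts amplified, fluorescently labelled and sized by capillary electrophoresis; curve fitting bidirectional against DMSO.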

A short description of test [5]: ATG_M_32_CIS: Attagene CIS-FACTORIAL HepG2 Assay for M32 Transcription Factor (Internal Marker) (AID 2282949).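 Also: background control marker of the multiplexed CIS panel rather than a real target.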 The settings on record: HepG2 Attagene cis-factorial M32 reporter, mRNA; actives raise or lower the signal. In a few lines: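 Using DMSO as baseline, bidirectional curve fits were applied to reporter mRNA signals. These came from transiently transfected HepG2 cells exposed for 24 h, with RNA analysed by RT-PCR, FAM primer extension, HpaI digestion and CE.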

The nature of test [6]: ATG_M_06_CIS: Attagene CIS-FACTORIAL HepG2 Assay for M06 Transcription Factor (Internal Marker) (AID 2282950). Conditions: HepG2 Attagene CIS-FACTORIAL M06 internal marker reporter; actives raise or lower the signal. In a few lines: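 Read-out is fluorescence of labelled reporter cDNA fragments resolved by capillary electrophoresis after RT-PCR. Cells: HepG2 carrying transfected cis-promoter reporter units, treated 24 h. Gain or loss of signal fitted relative to DMSO.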

Test [7] addresses Hypoxia-inducible factor 1-alpha (Homo sapiens) (UniProt Q16665). Kind of test: ATG_HIF1a_CIS: Attagene CIS-FACTORIAL HepG2 Assay for human Hypoxia Inducible Factor 1 (HIF1A) (AID 2282951). Conditions: HepG2 Attagene cis-factorial HIF1a reporter transcription; actives raise or lower the signal. In a few lines: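 Dosed 24 h, transfected HepG2 cells yielded total RNA whose reporter transcripts were RT-PCR-amplified and sized by capillary electrophoresis using fluorescent labelling; DMSO defined baseline, with gain and loss of signal both fitted.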

For test [8], the target named is Hepatocyte nuclear factor 6 (Homo sapiens) (UniProt Q9UBC0). Kind of test: ATG_HNF6_CIS: Attagene CIS-FACTORIAL HepG2 Assay for human Hepatocyte Nuclear Factor 6 (HNF6) (AID 2282952). The settings on record: HepG2 Attagene cis-factorial HNF6 reporter transcription; actives raise or lower the signal. In a few lines:
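First, HepG2 cells were transfected with the multiplexed cis reporter library and dosed with chemical for 24 h. Next, RNA was reverse-transcribed, PCR-amplified and fluorescently labelled. Finally, HpaI-digested fragments were read by capillary electrophoresis.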

Test [9] deals with Heat shock factor protein 1 (Homo sapiens) (UniProt Q00613). Briefly: ATG_HSE_CIS: Attagene CIS-FACTORIAL HepG2 Assay for human Heat Shock Transcription Factor 1 (HSE) (AID 2282953). Conditions: HepG2 HSE cis-reporter, Attagene RNA transcription; actives raise or lower the signal. In a few lines: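 HepG2, transient MRTU transfection, cis-promoter reporters (endogenous TF activity). 24 h compound. RNA → oligo(dT) RT → PCR → 6-FAM primer extension → HpaI cut → CE. Bidirectional fit vs DMSO.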
Heat shock factor protein 1 (Homo sapiens), sequence (Q00613 whole entry, looked up): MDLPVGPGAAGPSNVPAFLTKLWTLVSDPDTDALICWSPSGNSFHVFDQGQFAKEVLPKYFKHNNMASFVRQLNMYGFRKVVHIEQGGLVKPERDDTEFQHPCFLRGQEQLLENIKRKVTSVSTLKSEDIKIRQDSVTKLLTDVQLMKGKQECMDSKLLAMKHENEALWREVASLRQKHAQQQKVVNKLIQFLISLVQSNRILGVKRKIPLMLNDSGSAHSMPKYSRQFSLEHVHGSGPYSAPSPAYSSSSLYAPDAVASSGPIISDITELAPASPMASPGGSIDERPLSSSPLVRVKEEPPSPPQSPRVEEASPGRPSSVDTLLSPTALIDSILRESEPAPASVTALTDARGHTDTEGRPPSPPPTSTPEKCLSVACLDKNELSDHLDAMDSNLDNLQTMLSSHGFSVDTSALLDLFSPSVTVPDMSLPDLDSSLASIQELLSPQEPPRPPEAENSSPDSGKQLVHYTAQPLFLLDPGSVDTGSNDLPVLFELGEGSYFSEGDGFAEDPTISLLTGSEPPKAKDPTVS

Test [10] in a line: ATG_MRE_CIS: Attagene CIS-FACTORIAL HepG2 Assay for human Metal Responsive Element (MRE) (AID 2282954). Conditions: HepG2 MRE cis-reporter transcription, Attagene multiplex; actives raise or lower the signal. In a few lines: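 Multiplexed cis-reporter assay in human HepG2 liver cells, 24 h incubation with test chemical. Reporter transcripts measured by RT-PCR and capillary electrophoresis; values from bidirectional curve fitting versus DMSO.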

Each structure is given as a SMILES string. The source made the active and inactive calls. The calls were made as follows: active = hit-call score of the fitted dose curve at least 0.9, where 1 is the maximum; inactive = score below 0.9.

A word on the AC50: it is the concentration giving half of the maximal activity seen.

Hypoxia-inducible factor 1-alpha (Homo sapiens), sequence (Q16665 whole entry, looked up): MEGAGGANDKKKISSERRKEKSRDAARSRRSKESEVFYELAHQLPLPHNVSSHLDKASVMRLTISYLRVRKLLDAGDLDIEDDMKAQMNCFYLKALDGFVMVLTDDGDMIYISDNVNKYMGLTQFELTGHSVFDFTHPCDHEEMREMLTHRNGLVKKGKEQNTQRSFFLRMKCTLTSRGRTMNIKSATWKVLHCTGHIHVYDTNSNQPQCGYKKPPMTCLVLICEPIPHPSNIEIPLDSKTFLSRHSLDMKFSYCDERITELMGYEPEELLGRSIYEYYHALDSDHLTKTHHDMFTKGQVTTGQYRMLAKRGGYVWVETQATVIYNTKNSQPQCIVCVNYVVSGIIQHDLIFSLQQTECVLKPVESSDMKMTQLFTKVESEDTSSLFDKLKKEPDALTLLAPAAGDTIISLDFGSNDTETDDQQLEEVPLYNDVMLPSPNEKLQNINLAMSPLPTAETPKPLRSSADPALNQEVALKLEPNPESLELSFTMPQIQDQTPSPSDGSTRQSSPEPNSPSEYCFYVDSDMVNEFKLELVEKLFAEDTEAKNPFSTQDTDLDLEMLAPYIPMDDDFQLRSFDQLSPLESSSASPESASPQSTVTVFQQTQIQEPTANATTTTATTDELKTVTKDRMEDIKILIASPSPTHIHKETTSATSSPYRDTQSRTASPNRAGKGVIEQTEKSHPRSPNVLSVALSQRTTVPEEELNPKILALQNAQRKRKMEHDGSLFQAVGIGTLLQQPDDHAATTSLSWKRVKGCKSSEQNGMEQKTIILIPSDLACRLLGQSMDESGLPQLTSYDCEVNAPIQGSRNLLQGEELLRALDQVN
Bile acid receptor (Homo sapiens), sequence (Q96RI1 whole entry, looked up): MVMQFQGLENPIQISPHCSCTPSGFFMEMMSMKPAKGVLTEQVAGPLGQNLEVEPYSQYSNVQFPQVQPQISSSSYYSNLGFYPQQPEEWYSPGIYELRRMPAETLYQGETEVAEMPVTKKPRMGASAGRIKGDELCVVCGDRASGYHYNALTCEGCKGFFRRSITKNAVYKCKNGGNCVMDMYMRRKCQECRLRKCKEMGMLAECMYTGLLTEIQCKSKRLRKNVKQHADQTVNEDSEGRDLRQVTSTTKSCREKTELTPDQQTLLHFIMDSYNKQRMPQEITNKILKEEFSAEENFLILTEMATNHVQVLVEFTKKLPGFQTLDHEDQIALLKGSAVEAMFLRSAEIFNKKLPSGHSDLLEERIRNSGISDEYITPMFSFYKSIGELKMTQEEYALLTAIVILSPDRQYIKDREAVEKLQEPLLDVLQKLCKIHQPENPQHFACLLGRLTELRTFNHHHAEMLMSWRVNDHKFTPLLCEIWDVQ
Hepatocyte nuclear factor 6 (Homo sapiens), sequence (Q9UBC0 whole entry, looked up, the tested form may be a part): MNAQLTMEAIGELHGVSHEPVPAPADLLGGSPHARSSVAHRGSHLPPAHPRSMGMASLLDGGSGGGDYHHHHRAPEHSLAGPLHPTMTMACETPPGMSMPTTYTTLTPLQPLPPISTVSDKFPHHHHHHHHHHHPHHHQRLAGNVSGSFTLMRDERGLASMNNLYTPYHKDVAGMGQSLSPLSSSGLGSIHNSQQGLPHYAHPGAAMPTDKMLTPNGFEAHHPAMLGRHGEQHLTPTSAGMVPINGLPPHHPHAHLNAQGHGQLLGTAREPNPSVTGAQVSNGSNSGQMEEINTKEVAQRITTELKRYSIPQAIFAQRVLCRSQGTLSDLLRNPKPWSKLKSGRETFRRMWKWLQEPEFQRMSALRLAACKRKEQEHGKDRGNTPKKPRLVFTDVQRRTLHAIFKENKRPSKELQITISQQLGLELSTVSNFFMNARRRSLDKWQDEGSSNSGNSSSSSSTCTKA

For the compound `Brc1nc2ccccc2s1`, the result in [1], in test [2], in [3], in [4], in test [5] and in test [6] was inactive. Moreover, the result in [8] and in test [10] was inactive. The figures for the AC50 in test [7] and in [9] were 125 µM (active) and 89.7 µM (active), respectively.
In the case of `Cc1cccc(C)n1`, the call in [1], in [2], in [3], in test [4], in [5] and in [6] was inactive. Moreover, the call in test [7], in test [8], in [9] and in [10] was inactive.
Turning to `CCOC(C=C(C)CCC=C(C)C)OCC`, the compound was classed as inactive in test [1], in test [2], in [3], in test [4], in test [5] and in [6]. Moreover, the compound was called inactive in [7], in test [8], in test [9] and in test [10].
For `N#CCCOCCC#N`, the compound was called inactive in test [1], in test [2], in [3], in test [4], in test [5] and in test [6]. Besides, the result in [7], in [8], in [9] and in [10] was inactive.
Regarding `OCC(F)(F)C(F)(F)C(F)(F)CO`, the outcome in test [1], in test [2], in test [3], in test [4], in test [5] and in test [6] was inactive. Besides, the call in test [7], in test [8], in test [9] and in test [10] was inactive.
Regarding `CC1CCCCC1`, the outcome in test [1], in [2], in test [3], in test [4], in test [5] and in test [6] was inactive. Further, the call in test [7], in test [8], in test [9] and in [10] was inactive.
Turning to `OCCCCC(F)(F)C(F)(F)C(F)(F)C(F)(F)F`, the compound was classed as inactive in test [1], in test [2], in [3], in [4], in test [5] and in test [6]. The compound was called inactive in test [7], in test [8], in test [9] and in test [10].
On to `COC(=O)c1ccc(C=O)cc1`, for which the result in [1], in test [2], in test [3], in [4], in test [5] and in test [6] was inactive. Moreover, the compound was classed as inactive in test [7], in test [8], in [9] and in test [10].
For the compound `O=C(Cl)c1ccc(Cl)cc1Cl`, the compound was called inactive in [1], in test [2], in test [3], in test [4], in test [5] and in test [6]. In addition, the compound was classed as inactive in test [7], in [8] and in test [10]. Further, in test [9], the AC50 was 163 µM (active).
Turning to `O=C(Cl)C(F)(F)C(F)(F)C(F)(F)C(F)(F)C(F)(F)C(F)(F)C(F)(F)F`, the outcome in [1], in test [2], in test [3], in test [4], in [5] and in [6] was inactive. In addition, the compound was called inactive in [7], in [8], in [9] and in test [10].
As to `C=CC(=O)OCCC(F)(F)C(F)(F)C(F)(F)C(F)(F)F`, the result in test [1], in [2], in test [3], in [4], in test [5] and in [6] was inactive. The call in [7], in test [8], in [9] and in [10] was inactive.
Turning to `CN(C(=O)C(F)(F)C(F)(F)C(F)(F)F)[Si](C)(C)C`, the outcome in test [1], in test [2], in [3], in test [4], in test [5] and in test [6] was inactive. The result in [7], in test [8], in test [9] and in test [10] was inactive.
With `O=C(O)CCC(F)(F)C(F)(F)C(F)(F)F`, the call in test [1], in [2], in [3], in test [4], in test [5] and in test [6] was inactive. Also, the outcome in [7], in test [8], in test [9] and in test [10] was inactive.
Regarding `CN(N=O)C(=O)N[C@@H]1[C@@H](O)[C@H](O)[C@@H](CO)O[C@@H]1O`, the compound was called inactive in test [1], in [2], in test [3], in test [4], in test [5] and in [6]. The compound was called inactive in [7], in test [8], in [9] and in [10].
As to `C=CCOC(=O)CC(C)C`, the compound was called inactive in test [1], in test [2], in test [3], in [4], in test [5] and in [6]. Also, the call in test [7], in test [8], in [9] and in test [10] was inactive.
In the case of `CCCCCCCC/C=C\CCCCCCCC(=O)N(C)CC(=O)O`, the outcome in [1], in [2], in test [3], in [4], in test [5] and in test [6] was inactive. Also, the compound was called inactive in test [7], in [8], in test [9] and in test [10].
`CSc1ccc(Cl)cc1`: the compound was classed as inactive in test [1], in [2], in test [3], in [4], in test [5] and in [6]. Moreover, the outcome in test [7], in test [8], in test [9] and in [10] was inactive.
Regarding `CNS(=O)(=O)C(F)(F)C(F)(F)C(F)(F)C(F)(F)C(F)(F)C(F)(F)C(F)(F)C(F)(F)F`, the compound was called inactive in [1], in [2], in test [3], in [4], in test [5] and in [6]. Besides, the call in test [8], in test [9] and in [10] was inactive. Also, the AC50 in [7] is 24.4 µM (active).
On to `CC(C)(C)c1cc(CCC(=O)NCCCCCCNC(=O)CCc2cc(C(C)(C)C)c(O)c(C(C)(C)C)c2)cc(C(C)(C)C)c1O`, for which the outcome in [1], in test [2], in [3], in [4], in [5] and in test [6] was inactive. Besides, the result in test [7], in test [8], in [9] and in test [10] was inactive.
For the compound `CSc1ccc(O)cc1C`, the compound was classed as inactive in test [1], in [2], in test [3], in test [4], in test [5] and in test [6]. Also, the result in test [7], in [8], in [9] and in test [10] was inactive.
For `O=C(Cl)C(F)(F)C(F)(F)C(F)(F)C(F)(F)C(F)(F)C(F)(F)F`, the result in [1], in test [2], in test [3], in [4], in test [5] and in test [6] was inactive. The compound was classed as inactive in test [7], in test [8], in [9] and in test [10].
As for `O=S(=O)(O)CCC(F)(F)C(F)(F)C(F)(F)C(F)(F)F`, the compound was called inactive in [1], in test [2], in [3], in test [4], in test [5] and in test [6]. Besides, the compound was called inactive in test [7], in [8], in test [9] and in [10].
On to `CCCC(=O)OCC(COC(=O)CCC)OC(=O)CCC`, for which the outcome in test [1], in test [2], in test [3], in test [5], in test [6] and in test [7] was inactive. Moreover, the compound was classed as inactive in test [8], in test [9] and in [10]. Further, in test [4], the AC50 was 53 µM (active).

For the origin of these results see PubChem BioAssay (EPA / NIEHS).
